# HTR5A inv ctr: HTR5A inverse agonists in luminescence cell assay, primary screen, counter-screen for OPRM1-OPRD1 heterodimer inverse agonist project, full-deck HTS | 5-hydroxytryptamine receptor 5A (Homo sapiens), P47898 | HTR5A cell line, inverse agonism | 340,000 compounds, 0.083% hits | inhibition, % at 9.3 µM; in the data active = inhibition mostly above about 23%, no sharp cut-off; inactive = mostly below about 18%
# MOR-DOR ag-1: agonists of OPRM1-OPRD1 heterodimerization, primary screen, cell-based, luminescence; cells; activation, % at 9.3 µM; 340,000 compounds, 0.3% hits; AID 504326, 2011; in the data active = activation above about 18%
# MOR-DOR inv ag-1: inverse agonists of MOR-DOR heterodimerization, primary screen, cell-based, luminescence. cell-based MOR-DOR heterodimer luminescence, inverse agonism. inhibition, % at 9.3 µM. 340,000 compounds, 0.21% hits. AID 504357, 2011; in the data active = inhibition above about 22%, passing the limit was not always enough
# HTR5A ag ctr: HTR5A agonists in luminescence cell assay, primary screen, counter-screen for OPRM1-OPRD1 heterodimer agonist project, full-deck HTS. 5-hydroxytryptamine receptor 5A (Homo sapiens), P47898. cell-based. activation, % at 9.3 µM. 340,000 compounds, 0.61% hits. AID 504692, 2011; in the data active = activation mostly above about 9.5%, no sharp cut-off; inactive = mostly below about 7.6%
# OPRM1-D1 inv cf: inverse agonists of MOR-DOR heterodimerization, confirmation, cell-based, luminescence; 580 compounds, 20% hits; inhibition, % at 9.3 µM; cells expressing OPRM1/OPRD1 heterodimer; shares compounds with MOR-DOR inv ag-1; in the data active = inhibition above about 32%
# HTR5A inv ctr2: HTR5A inverse agonists, counter-screen for OPRM1-OPRD1 inverse agonist project, cell-based, luminescence. shares compounds with MOR-DOR inv ag-1. HTR5A-expressing cells, inverse agonism. inhibition, % at 9.3 µM. 580 tested, under 10 active
# MOR-DOR inv ag-2: inverse agonists of MOR-DOR heterodimerization, counter-screen for HTR5A inverse agonist project, cell-based, luminescence. shares compounds with HTR5A inv ctr. inhibition, % at 9.3 µM. 190 tested, under 10 active. U2OS counter-screen cells, complementation luminescence
# HTR5A inv conf: HTR5A inverse agonists, retest of hits, confirmation, cell-based, luminescence; shares compounds with HTR5A inv ctr; HTR5A-expressing cells, inverse agonism; inhibition, % at 9.3 µM; 190 tested, under 10 active; AID 504916, 2011
# MOR-DOR ag-2: OPRM1-OPRD1 heterodimerization promoters, counter-screen for HTR5A agonist project, cell-based, luminescence; shares compounds with HTR5A ag ctr; U2OS counter-screen cells, complementation luminescence, 3 h; activation, % at 9.3 µM; 800 compounds, 13% hits; AID 504913, 2011; in the data active = activation above about 18%
# HTR5A ag conf: HTR5A agonists, retest of hits, confirmation, cell-based, luminescence | HTR5A agonist cell assay | 800 compounds, 17% hits | activation, % at 9.3 µM | shares compounds with HTR5A ag ctr; in the data active = activation above about 17%
# Numbers stand for hits; i = inactive; nt = no result shown. Compounds with a hit are over-represented: about 1.1% of the library has one in this group of screens. Unless noted, no rule for the calls is given here.
SMILES,HTR5A inv ctr,MOR-DOR ag-1,MOR-DOR inv ag-1,HTR5A ag ctr,MOR-DOR inv ag-2,HTR5A inv conf,others
CCO[C@@H]1OC(C(=O)N2CCN(Cc3ccccc3)CC2)=C[C@H](c2ccc(C(F)(F)F)cc2)[C@H]1CCCO,i,i,i,i,nt,nt,
C(=C\c1nccc2c1[nH]c1ccccc12)/c1ccccc1,i,i,i,i,nt,nt,
Cc1cc(C)nc(-n2nc(C)c(C3(O)C(=O)Nc4ccccc43)c2N)n1 (centres undefined),i,i,23,i,nt,nt,OPRM1-D1 inv cf=i;HTR5A inv ctr2=i
COc1cccc(C(C(=O)NC(C)(C)C)N(C(=O)CCC(=O)Nc2cc(C)on2)C(C)(C)C)c1OC (centres undefined),91,i,i,i,i,i,
O=C(COC(=O)C1=Cc2ccccc2OC1)NCc1ccc(F)cc1,i,i,i,i,nt,nt,
O=C(Nc1cccc(S(=O)(=O)N2CCOCC2)c1)c1cc(S(=O)(=O)N2CCOCC2)c(Cl)cc1Cl,i,i,i,i,nt,nt,
Cc1ccc(NC2(C#N)C(=O)Nc3ccccc32)cc1C (centres undefined),i,i,56,i,nt,nt,OPRM1-D1 inv cf=i;HTR5A inv ctr2=i
CC(OC(=O)c1ccccn1)C(=O)Nc1ccc(C(F)(F)F)cc1 (centres undefined),i,i,i,i,nt,nt,
COc1ccccc1NC(=O)CSc1n[nH]c(-c2ccccn2)n1,39,i,i,i,i,i,
CC(=O)OCC1(C)CN(c2ccccc2)N(C(=O)c2ccc(F)cc2)C1=O (centres undefined),i,i,44,i,nt,nt,OPRM1-D1 inv cf=i;HTR5A inv ctr2=i
C/C(=N\Nc1nc(N2CCOCC2)nc(N2CCOCC2)n1)c1cccs1,23,i,i,i,i,i,
C=CCn1c(=O)[nH]c(=O)c2c(N)c(C(=O)c3ccc(OC)cc3)sc21,i,i,i,i,nt,nt,
NC(=O)Nc1ccc(C(=O)OCC(=O)N2CCCC2=O)cc1,i,i,i,i,nt,nt,
COc1cc(OC)cc(C(=O)OCC(=O)c2ccc(S(=O)(=O)N3CCCCC3)cc2)c1,i,i,i,i,nt,nt,
O=[N+]([O-])c1ccc(/C=N/Nc2ccc3ccccc3c2)o1,28,i,i,i,i,i,
CCC1(C)Cc2ccccc2-c2c1c(=O)n(-c1ccc(C)cc1)c1nnnn21 (centres undefined),40,i,i,i,i,i,
CCN1c2ccccc2S(=O)(=O)c2ccccc21,34,i,i,i,i,i,
COc1cccc(/C=C/c2ccc3cccc(O)c3n2)c1OC,32,i,i,i,i,i,
O=C(Cn1nc(C(F)F)cc1C1CC1)N1CCCC1,i,i,i,i,nt,nt,
Cc1ccc(NC(=S)N/N=C2/CCCCc3ccccc32)cc1,44,i,i,i,i,i,
C#CCCc1cocc1/C=[N+](\[O-])c1ccc(C(=O)OCC)cc1,i,i,i,i,nt,nt,
COc1ccc(CC(=O)Nc2cccc(-c3nnc(-c4cccc(C)c4)o3)c2)cc1OC,i,i,i,i,nt,nt,
O=c1[nH]n2c(=O)c3c([nH]c2c1N=Nc1cccc(Cl)c1)CCCC3,42,i,i,i,i,i,
O=C(CN(Cc1ccc(F)cc1)C(=O)CCC(=O)Nc1nccs1)NCc1ccc(F)cc1,i,i,i,i,nt,nt,
C=CCn1c(N)c(C(=O)Nc2cccc(C)c2)c2nc3ccccc3nc21,i,i,i,i,nt,nt,
SMILES,HTR5A inv ctr,MOR-DOR ag-1,MOR-DOR inv ag-1,HTR5A ag ctr,MOR-DOR inv ag-2,HTR5A inv conf,others
CCO[C@@H]1OC(C(=O)N2CCN(Cc3ccccc3)CC2)=C[C@H](c2ccc(Br)cc2)[C@H]1CCCO,37,i,i,i,i,i,
CCOC(=O)C1=C(O)/C(=C/c2ccc(-c3ccccc3C(=O)O)o2)SC1=Nc1ccc(OC)cc1,i,i,i,i,nt,nt,
CC(C)Cc1ccc(C(C)C(=O)Nc2ccccc2O)cc1 (centres undefined),i,i,i,i,nt,nt,
COc1ccc(/C=C/c2ccc3cccc(O)c3n2)c(OC)c1OC,35,i,i,i,i,i,
Cc1cc(F)ccc1NC(=O)C1CSC2(C)CCC(=O)N12 (centres undefined),i,i,i,i,nt,nt,
O=C(Cn1c(=O)oc2ccccc21)NCCc1ccccc1Cl,i,i,i,i,nt,nt,
COc1ccc(-c2cn(-c3ccc(C)c(C)c3)c(=S)[nH]2)cc1OC,i,i,i,i,nt,nt,
Oc1ccc(-c2csc(Nc3ccc4c(c3)OCO4)n2)c(O)c1,i,i,i,i,nt,nt,
Cc1c(N2C(=O)/C(=C/c3ccc(N(C)C)cc3)N(C)C2=S)c(=O)n(-c2ccccc2)n1C,29,i,i,i,i,i,
COC(=O)c1cc2c(N)c(C(=O)c3ccccc3)sc2nc1C(OC)OC,i,i,i,i,nt,nt,
CCCCn1c(=N)n(CC(O)COc2ccccc2)c2ccccc21 (centres undefined),i,i,i,i,nt,nt,
CC(C)(C)c1ccc(C(=O)Nc2cccc(-n3cnnn3)c2)cc1,i,i,i,i,nt,nt,
COc1ccc(CC(=O)OCC(=O)c2ccc(S(=O)(=O)N3CCCCC3)cc2)cc1,i,i,50,i,nt,nt,OPRM1-D1 inv cf=i;HTR5A inv ctr2=i
O=[N+]([O-])c1cc(/C=N/N/C(=N/c2ccccn2)c2ccccn2)ccc1O,24,i,i,i,i,i,
CCCc1cc(=O)[nH]c(-n2[nH]c3c(c2=O)CCCC3)n1,i,i,33,i,nt,nt,OPRM1-D1 inv cf=i;HTR5A inv ctr2=i
N#CC(C#N)=NNc1ccc([N+](=O)[O-])cc1,i,i,31,15,nt,nt,OPRM1-D1 inv cf=i;HTR5A inv ctr2=i;MOR-DOR ag-2=i;HTR5A ag conf=i
Cc1cccc(C)c1NC(=O)CN1C(=O)NC(C)(CCc2ccccc2)C1=O (centres undefined),i,i,i,i,nt,nt,
O=C(/C=C/c1ccc(F)cc1)NC(=S)NNC(=O)[C@H]1C[C@@H]1c1ccccc1,48,i,i,i,i,i,
